# Data from ChEMBL document CHEMBL1157539, “Thousands of chemical starting points for antimalarial lead identification” (Nature, 2010).
# Columns and labels:
# Format in all cases: functional
# Plasmodium falciparum [1] = test: GSK_TCMDC: Inhibition of Plasmodium falciparum 3D7 in whole red blood cells, using parasite LDH activity as an index of growth. Test compounds present at 2uM
# Plasmodium falciparum [2] = test: GSK_TCMDC: Inhibition of Plasmodium falciparum Dd2 in whole red blood cells, using parasite LDH activity as an index of growth. Test compounds present at 2uM
# HepG2 = test: GSK_TCMDC: Percent inhibition of human HepG2 cell line. Test compounds present at 10uM.
SMILES,Inhibition (Plasmodium falciparum [1]) [%],Inhibition (Plasmodium falciparum [2]) [%],Inhibition (HepG2) [%]
N#Cc1ccc(-c2ccc(C(=O)NCCCCN3CCC(c4cn(CCO)c5ccccc45)CC3)cc2)cc1,93,43,23
CCN(CC)c1cc(C)c2cc(NC(=O)c3cc(=O)c4ccccc4o3)ccc2n1,97,67,14
Cc1cccc2nc(-c3cccc(-c4ccc(NC(=O)C(C)CN5CCOCC5)cc4)c3)[nH]c12 (stereo not given),93,30,7
Cc1cc(N2CC=CCC2)nc(NC(=N)Nc2ccc(Br)cc2)n1,98,41,10
O=C(Nc1ccc(OC2CCN(Cc3ccccc3)CC2)c(Cl)c1)c1cccs1.O=C(O)C(F)(F)F,96,95,2
O=C(/C=C/c1ccc(Cl)c(Cl)c1)NCCCCN1CCCN(C(=O)Nc2ccc(Cl)c(Cl)c2)CC1,96,1,22
Cc1cccn2c(=O)c3cc(C(=O)NCc4cccnc4)c(=N)n(CCc4ccccc4)c3nc12,99,38,0
CCCCNc1nc(NCCCC)c2c(C)c(Cc3ccccc3)c(NCCCC)nc2n1.Cl,95,84,69
COCCOc1ccc(Nc2nccc(-c3c(-c4cccc(NC(=O)c5c(F)cccc5F)c4)nn4ccccc34)n2)cc1F,90,60,62
O=C(Cn1c(SCc2cccc(F)c2F)cc(=O)c2ccccc21)N(CCn1ccnc1)Cc1ccc(-c2ccc(C(F)(F)F)cc2)cc1,100,94,20
